This is a sample that favours compounds with a hit; in the whole collection about 18% have one here.
HepG2 viability: kills HepG2 cells in TGF-b inhibitor counter-screen. HepG2 CAGA-GFP viability, ATP luminescence, 18 h. 0.76% of 410,000 active. AID 588856. Potency, µM (titrated, usually from 46.1 µM), for inactives: top-dose activity change, negative = cytotoxicity, hits mostly cytotoxic; further: potency means the concentration at half of the fitted maximal effect
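CellTiter-Glo luminescence gave cytotoxicity after 18 hours at 37 degrees C. The cells were HepG2 CAGA-GFP in 1% FBS DMEM, stimulated with 500 pg/mL TGF-beta after compound addition. %Activity was normalised to no-cell wells (complete cell-killing) and DMSO (no toxicity), and curves were fitted and classified.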
TDP1 block: TDP1 (human) enzyme inhibition. Q9NUW8. recombinant TDP1, AlphaScreen DNA substrate cleavage. Potency, µM (top dose mostly 130 µM), for the others: at the top dose activity change, negative = inhibition, usual class: inhibitors. 0.28% of 350,000 active; further: potency means the concentration at half of the fitted maximal effect; on the % scale 0 is the no-effect control and ±100 the full control effect; nearly all actives have a fitted effect of over 40% in size
Target sequence (Q9NUW8 whole entry, looked up): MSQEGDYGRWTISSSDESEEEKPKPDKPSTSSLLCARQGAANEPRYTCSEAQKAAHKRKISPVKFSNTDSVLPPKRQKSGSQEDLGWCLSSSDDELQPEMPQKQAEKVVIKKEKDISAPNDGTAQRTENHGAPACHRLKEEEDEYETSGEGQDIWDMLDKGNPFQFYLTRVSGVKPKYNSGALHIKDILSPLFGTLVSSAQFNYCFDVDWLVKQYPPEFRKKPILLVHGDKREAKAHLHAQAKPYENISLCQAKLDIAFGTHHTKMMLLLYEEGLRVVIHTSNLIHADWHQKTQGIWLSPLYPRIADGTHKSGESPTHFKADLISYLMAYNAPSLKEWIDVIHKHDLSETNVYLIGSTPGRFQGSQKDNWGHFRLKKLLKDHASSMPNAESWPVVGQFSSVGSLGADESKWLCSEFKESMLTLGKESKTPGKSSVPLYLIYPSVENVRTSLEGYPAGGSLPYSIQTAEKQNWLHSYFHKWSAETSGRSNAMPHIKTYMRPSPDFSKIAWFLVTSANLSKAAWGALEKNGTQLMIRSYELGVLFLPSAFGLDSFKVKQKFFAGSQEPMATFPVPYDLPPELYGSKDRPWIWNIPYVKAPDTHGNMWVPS
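Compounds were preincubated with Tdp1 (1 nM final) for 15 min at room temperature before substrate (15 nM final) started a 5 min reaction; beads (10 ug/ml final) were then added for 10 min before AlphaScreen detection.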
DT40 TDP1 no CPT: qHTS for Inhibitors of human tyrosyl-DNA phosphodiesterase 1 (TDP1): qHTS in cells in absence of CPT; DT40 Tdp1-/- hTDP1 cells, no CPT, ATP luminescence, 48 h; Potency, µM (titrated, usually from 46.2 µM), inactives show at the top dose activity change, negative = growth inhibition, usual class: inhibitors; 15% of 420,000 active; further: potency means the concentration at half of the fitted maximal effect; on the % scale 0 is the no-effect control and ±100 the full control effect; nearly all actives have a fitted effect of over 55% in size
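A cellular qHTS used chicken DT40 cells lacking endogenous Tdp1 but carrying stably transfected human TDP1. Compounds were applied without camptothecin, and cell growth kinetics were judged by ATP-dependent luminescence after ≥48 hr.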
TGFb SMAD3 inh: blocks TGF-b signaling | HepG2 CAGA-GFP TGF-b/SMAD3 reporter, GFP fluorescence, 18 h; TGF-beta stimulated, 500 pg/mL final | Potency, µM (highest dose often 46.1 µM), for the others: at the highest dose activity, negative = inhibition, usual class: inhibitors | 1.2% of 410,000 active; further: potency means the concentration at half of the fitted maximal effect; on the % scale 0 is the no-effect control and ±100 the full control effect; nearly all actives have a fitted effect of over 65% in size
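Inhibition of TGF-beta-driven CAGA-GFP reporter expression in HEPG2 cells is measured by cellular GFP fluorescence after 18 h stimulation with 500 pg/mL recombinant TGF-beta in 1% FBS medium at 37 degrees C.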
IL-1B inflam inh: inflammasome signaling inhibition, IL-1 beta readout | activity change, % at 57.5 µM | AID 743279 | THP-1 LPS/ATP IL-1B secretion, AlphaLISA, 16 h; hits give low values | 4.7% of 360,000 active; in the data active means activity change below about -50%; inconclusive means mostly about -30% to -49%; further: on the % scale 0 is the no-effect control and ±100 the full control effect
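THP-1 cells pretreated 1 hr with compounds (up to 57.5 uM final), then stimulated with LPS (250 ng/mL final) plus ATP (1.25 mM final); secreted IL-1B measured by AlphaLISA after 16 hr, decreased signal indicating inhibition.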
DT40 TDP1 CPT: DT40-hTDP1 cell growth loss with CPT. chicken DT40 Tdp1-/-;hTDP1 cells + 20 nM CPT, ATP luminescence, 48 h. Potency, µM (highest dose often 46.2 µM), for inactives: top-dose activity change, negative = growth inhibition, usual class: inhibitors. 12% of 420,000 active. AID 686979; further: potency means the concentration at half of the fitted maximal effect; on the % scale 0 is the no-effect control and ±100 the full control effect; nearly all actives have a fitted effect of over 55% in size
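Chicken DT40 Tdp1-/- cells stably complemented with human TDP1 were seeded at 400 cells/well in medium containing 20 nM camptothecin, exposed to pin-transferred compounds, and grown at 37 °C for at least 48 hr. Viability was read as ATP luminescence.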
The depositor's hits bear a star; i = inactive; ? = inconclusive; nt = not tested or not shown; [ ] = remark or other dose. Unless noted, the call rests on the fitted dose curve; in most records, active means well fitted curve in the direction sought with a large enough effect; inconclusive means small, poorly fitted or top-dose-only effect, or another doubt; inactive means no such curve, though single readings can be large; an effect the other way counts as inactive or inconclusive.

SMILES | HepG2 viability | TDP1 block | DT40 TDP1 no CPT | TGFb SMAD3 inh | IL-1B inflam inh | DT40 TDP1 CPT
COc1ccccc1CNC(=O)CCCN1C(=O)COc2ccc(C)cc21 | 8% | 2% | -24% | -13% | -14 | ?
COc1ccc2nc(NC(=O)c3cccc(OCc4c(C)noc4C)c3)sc2c1 | -5% | -10% | 2.9µM* | -21% | -26 | 3.3µM*
O=C(CN1CCCC1)Nc1ccc(Cl)cc1C(F)(F)F | -2% | 3% | ? | 4% | -11 | 23µM*
Cc1ccccc1/C=C1\C(=O)Nc2ccc(F)cc21 | -19% | nt | ? | ? | 5 | -24%
CCN(CC)c1ccc(C(=O)N2CCC(c3c[nH]c4ccccc34)(c3c[nH]c4ccccc34)CC2)cc1 | 1% | 8% | ? | -28% | nt | ?
COc1cc(S(=O)(=O)n2c(C)nc3ccccc32)ccc1F | -2% | 2% | ? | 14% | 32 | ?
C=CCN(C1CCCCC1)S(=O)(=O)c1ccc2c(c1)oc(=O)n2C | -27% | 0% | ? | 3% | 15 | 8.2µM*
N/C(Cc1ccc([N+](=O)[O-])cc1)=N\OC(=O)c1cccc(Br)c1 | -6% | 5% | ? | 8% | -5 | 15µM*
CCc1ccc(Oc2c(C(F)(F)F)oc3c(CN4CCN(C)CC4)c(O)ccc3c2=O)cc1 | -47% | 3% | 26µM* | -2% | nt | ?
CNc1cc(-c2cccc(C(=O)N3CCOCC3)c2)ncn1 | -11% | nt | 1% | 10% | -1 | 7%
COC(=O)c1nc(Nc2cc(F)cc(F)c2)nc(NC2CCCC2)n1 | nt | 0% | nt | nt | nt | nt
CC(C)(C)NC(=O)CCN(/N=C/c1ccccc1F)C1=NS(=O)(=O)c2ccccc21 | -5% | nt | 21µM* | 0% | 24 | ?
Cc1nc2c(-c3ccccc3)c(C)nn2c(C)c1CCC(=O)N1CCOCC1 | -7% | -2% | -19% | 20% | -9 | -6%
Cc1cc(Cl)ccc1NC(=O)CN(c1ccccc1Br)S(C)(=O)=O | -47% | 0%[12.3 µM] | -29% | 5% | nt | ?
COc1cccc(C(=O)Nc2cccc(-c3ccccc3)c2)c1 | -21% | 0% | ? | ? | 6 | ?
Cc1ccc(Nc2nc3ccccc3n3cnnc23)cc1Cl | -4% | nt | ? | -14% | 62 | ?
CCOC(=O)c1c(NC(=O)c2ccccc2N(C)S(=O)(=O)c2ccccc2)sc2c1CCCC2 | -9% | -3% | 21µM* | ? | -9 | ?
CC1=C2[C@H](/C=C(\C)C(=O)O)CC[C@@H](C)[C@H]2CC1 | nt | 12% | nt | nt | nt | nt
COc1cccc(-c2sc3ccc(OC)cc3c2C#CC(C)(C)O)c1 | -42% | -12% | 18µM* | 16µM* | -88* | 23µM*
COc1ccc(-c2cnc(-c3cccnc3)o2)cc1 | nt | 6% | -8%[9.04 µM] | nt | nt | -7%[9.04 µM]
CCN(CC)S(=O)(=O)c1ccc2c(c1)N(CC(=O)NCCc1ccc(OC)c(OC)c1)C(=O)CO2 | 0% | 9% | -27% | 0% | nt | -27%
O=C(COc1ccc2ccccc2c1)NC1CC(=O)N(c2ccc(F)cc2)C1 (configuration not stated) | 3% | 0% | ? | 1% | nt | ?
O=C(c1cccs1)N1CCN(C/C=C/c2ccccc2)CC1 | 3% | 5% | ? | ? | -15 | ?
Cc1c(C)n(C)c2ccc(C(=O)NCCc3ccc(Cl)cc3)cc12 | -1% | 11% | ? | ? | nt | 18µM*
CCCNC(=O)Cn1c(=O)cc(C)c2c(C)nn(-c3cccc(F)c3)c21 | -14% | -1% | -18% | -10% | nt | -17%
SMILES | HepG2 viability | TDP1 block | DT40 TDP1 no CPT | TGFb SMAD3 inh | IL-1B inflam inh | DT40 TDP1 CPT
CCOc1ccc2nc(NC(=O)CSc3ccc(Cl)cc3)sc2c1 | -11% | -2% | ? | -1% | -1 | ?
O=C(NCc1ccc(F)cc1)c1cc(C2CCCCN2C(=O)OCCF)on1 (configuration not stated) | 2% | nt | ? | 10% | -3 | ?
CCOC(=O)c1c(NC(=O)/C=C/c2ccc(OCC)cc2)sc(C)c1C | -2% | nt | nt | 13% | nt | nt
O=C(C1CCCCC1)N1CCN=C1SCc1cccc([N+](=O)[O-])c1 | -6% | 6% | ? | -11% | -94* | ?
Cc1ccn2cc(-c3ccc(O)c(O)c3)nc2c1 | -66% | nt | 9.2µM* | 11µM* | 48 | 16µM*
CC(=O)c1ccc(S(=O)(=O)N(Cc2cc3cc4c(cc3[nH]c2=O)OCCO4)CC2CCCO2)cc1 (configuration not stated) | -22% | 3% | 11µM* | 0% | -11 | -29%
Cc1nc2ccccc2nc1SCC(=O)c1ccccc1 | -30% | 2% | 7.3µM* | -23% | 15 | ?
COCCNc1nc(NCCN2CCNC2=O)c2sccc2n1 | -5% | nt | -5% | -6% | -71* | -21%
CN(CC(=O)Nc1cccc(F)c1)C(=O)c1ccccc1OCC(=O)Nc1cccc(C(F)(F)F)c1 | -9% | 0% | ? | 2% | 2 | ?
CCOc1ccc(-c2nc(N)ncc2-c2ccc(OC)cc2)c(O)c1 | -29% | 5% | ? | -4% | -8 | ?
CCOc1ccc(CN(C)CC(=O)Nc2ccc(N3CCOCC3)cc2)cc1OC | 21% | 2% | 2% | 0% | 14 | 4%
CC(=O)Nc1ccc(/C=C(\C#N)S(=O)(=O)c2ccc(C)cc2)cc1 | 0% | 1% | ? | 26% | -1 | ?
Cc1ccc(CCSc2ccc(C(C)C)cc2)cn1 | -25% | 0% | 26µM* | -19% | -59* | ?
Cc1ccc(S(=O)(=O)c2nnn3c2nc(N2CCCC(C)C2)c2cc(Cl)ccc23)cc1C (configuration not stated) | -1% | 3% | -12% | 2% | nt | -3%

Screening data deposited in PubChem BioAssay by National Center for Advancing Translational Sciences (NCATS).
